A selection: hits, their analogues and other compounds. The true share with any hit is near 3.4%.
PLK1 PBD inh: qHTS for Inhibitors of PLK1-PDB (polo-like kinase 1 - polo-box domain): Primary Screen; Serine/threonine-protein kinase PLK1 (Homo sapiens), P53350; Plk1 PBD binding of FITC phosphopeptide, fluorescence polarization; Potency, µM, inactives show max response, negative = inhibition, most hits filed as inhibitors; 360,000 tested, 2.8% active; further: series mostly up to about 57 µM; on the % scale 0 is the no-effect control and ±100 the full control effect; nearly all actives have a fitted effect of over 65% in size
Mito fusion act: qHTS Assay for Small Molecule Inhibitors of Mitochondrial Division or Activators of Mitochondrial Fusion; S. cerevisiae fusion-defective mutant growth rescue, CellTiterGlo 48 h; Potency, µM (titrated, usually from 46.1 µM), without a hit: at the highest dose growth rescue (activation), hits mostly activators; 320,000 tested, 0.23% active; AID 485298, 2010; further: % of control where 0% means no effect; nearly all actives have a fitted effect of over 45% in size
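Luminescent cell viability in 1536-well qHTS format served as the measure of rescued growth in ts fusion-mutant S. cerevisiae cultured on non-fermentable YPEG for 48 hours at 37C.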
VDR inh: Inhibitors of the vitamin D receptor (VDR): qHTS; Potency, µM, for inactives: max response, negative = inhibition, hits mostly inhibitors; Vitamin D3 receptor (Homo sapiens), P11473; VDR-SRC2-3 peptide fluorescence polarization, 2 h; 400,000 tested, 0.93% active; further: on the % scale 0 is the no-effect control and ±100 the full control effect
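Fluorescence polarization assay of small-molecule disruption of VDR binding to coregulator peptide SRC2-3. Compounds and controls pin-transferred, then read after 2 h incubation at ambient room temperature.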
KAT2A inh: qHTS Assay for Inhibitors of GCN5L2; Potency, µM (doses to about 58.9 µM), without a hit: at the highest dose activity change, negative = inhibition, most hits filed as inhibitors; Histone acetyltransferase KAT2A (Homo sapiens), Q92830; 390,000 tested, 0.21% active; GCN5L2 HAT assay, ThioGlo1 CoA-SH fluorescence; further: on the % scale 0 is the no-effect control and ±100 the full control effect
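ThioGlo1-coupled HAT assay: 20nM GCN5L2, 70uM acetyl-CoA, 75uM H3(1-25) peptide, pH 7.5. Fluorescence read at 340/540nm at start and after 20 min at room temperature.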
PKM2 act: qHTS Assay for Activators of Human Muscle isoform 2 Pyruvate Kinase; Potency, µM (doses to about 57.5 µM), for inactives: at the top dose activation, most hits filed as activators; purified PKM2, Kinase-Glo ATP luminescence, activation; response scale: 0% is enzyme alone, no compound; 260,000 tested, 0.34% active; Pyruvate kinase PKM (Homo sapiens), P14618; further: on the % scale 0 is the no-effect control and ±100 the full control effect; nearly all actives have a fitted effect of over 55% in size
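ATP formation by purified human PK-M2, quantified via coupled luciferase luminescence after 1 h at room temperature with 0.1 mM ADP and 0.5 mM PEP final.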
GLS inh: qHTS for Inhibitors of Glutaminase (GLS); Glutaminase kidney isoform, mitochondrial (Homo sapiens), O94925; GLS enzymatic activity, qHTS titration; Potency, µM (doses to about 45.5 µM), without a hit: at the top dose activity change, negative = inhibition, most hits filed as inhibitors; 410,000 tested, 0.21% active; further: on the % scale 0 is the no-effect control and ±100 the full control effect
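Compounds were pin-transferred onto hKGA, after which L-glutamine (1 mM solution) and a detection mix of glutamate oxidase, HRP and Amplex Red were added. Initial and 30 min RT fluorescence reads were collected.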
* marks the source's active call; other numbers are inactive results; ? = inconclusive; . = no result shown; [ ] = another dose, or the depositor's remark. The call rests on the fitted dose curve; in most records, active means well fitted curve in the direction sought with a large enough effect; inconclusive means small, poorly fitted or top-dose-only effect, or another doubt; inactive means no such curve, though single readings can be large; an effect the other way counts as inactive or inconclusive. Potency means the concentration at half of the fitted maximal effect.

SMILES	PLK1 PBD inh	Mito fusion act	VDR inh	KAT2A inh	PKM2 act	GLS inh
O=C(CSc1nnc(SCC(=O)c2ccco2)s1)c1ccco1	17µM*	-2%	-13%	19%	24%	32%
COc1ccc(NC(=O)c2cc(S(=O)(=O)N3CCCCC3)ccc2OC)cc1	-5%	4%	1%	-10%	7%	1%
Nc1sc(Cc2ccccc2)cc1C(=O)c1c(-c2ccccc2)[nH]c2ccccc12	19µM*	.	.	.	.	.
CC(C)(C)c1nnc(NC(=O)COc2ccc3c(c2)OCO3)s1	-16%	-1%	-16%	-3%	.	-6%
Cn1c(=O)c2c(ncn2CC(=O)N2CCN(c3ccc(F)cc3)CC2)n(C)c1=O	27µM*	-1%	-15%	-1%	-6%	16%
CCOC(=O)C1=C(COC(=O)CNS(=O)(=O)c2ccc(C)c(C)c2)NC(=O)NC1C (stereo unspecified)	0%	.	.	.	.	-11%
CCOC(=O)N1CCN(Cc2ccc(O)c3ncccc23)CC1	27µM*	3%	?	?	1%	2%
COc1ccc(CNS(=O)(=O)c2ccc(N3CCCC3)cc2Br)cc1	24µM*	.	?	-9%	.	-4%
CCCCC(=O)NC(=S)NNS(=O)(=O)c1ccccc1	12µM*	1%	?	-6%	-23%	3%
Cc1ccc(CNC(=O)CSCc2cccc(F)c2)cc1	21µM*	7%	?	-12%	10%	?
CCOC(=O)c1noc2ncnc(Nc3cc(Cl)c(OC)cc3OC)c12	.	.	-2%	0%	.	-13%
CCOC(=O)CC(S(=O)(=O)c1ccccc1)S(=O)(=O)c1ccccc1	27µM*	.	.	.	.	6%
Oc1c(N=Nc2nn[nH]n2)ccc2ccccc12	17µM*	.	.	.	.	20µM*
Cc1ccc(S(=O)(=O)N(CC(=O)c2ccccc2)C(=O)N2CCN(C)CC2)cc1	-13%	-2%	-25%	-2%	.	9%
